Assay outcomes as filed in PubChem.
TcdB GH inh = blocks C. difficile toxin B glycohydrolase activity; TcdB glycohydrolase enzymatic assay, plate reader; inhibition, % at 9.99 µM; 350,000 tested, 0.24% active; AID 652162; in the data active = inhibition above about 10%
BH1578 lux ind = quorum light induction in luxS cqsA deficient V. cholerae | activation, % at 18.7 µM | V. cholerae BH1578 lux reporter, luminescence, 6 h | AID 588436 | 350,000 tested, 0.16% active; in the data active = activation mostly above about 9.7%, no sharp cut-off
Sa RN4220 lethal = S. aureus RN4220 growth inhibition. OD600, 16 h. 330,000 tested, 0.33% active. AID 1259311. inhibition, % (no concentration beside the values); in the data active = inhibition above about 85%
ugtP null kill = compounds lethal to S. aureus RN4220 ugtP deletion mutant; OD600 growth, 16 h; growth inhibition, % (no concentration beside the values); 330,000 tested, 0.54% active; AID 1259309; in the data active = growth inhibition above about 68%
Each line names hits and unclear results; the compound was inactive in the other large screens; ! = not active in a repeat. Only some compounds are listed: those with a hit (about 0.67% of all), similar ones and a draw of the others.

COc1cccc(-c2coc3cc4oc(=O)c(CCC(=O)O)c(C)c4cc23)c1	none
CNC(=O)C[C@H]1CC[C@@H]2[C@@H](COc3ccc(NC(=O)Nc4ccc(C)cc4)cc3C(=O)N2C)O1	none (no result: BH1578 lux ind, Sa RN4220 lethal, ugtP null kill)
CC1(C)OC2C(O1)[C@@H](CO)O[C@H]2n1cnc2c(N)ncnc21 (stereo not given in full)	TcdB GH inh 14
COc1ccc(-c2nnc(NC(=O)c3ccc(S(=O)(=O)N4CCCc5ccccc54)cc3)o2)cc1	Sa RN4220 lethal 97.8, ugtP null kill 99.9 (no result: TcdB GH inh)
COCCCNC(=O)C1CCN(S(=O)(=O)c2c(C)noc2/C=C\c2ccc(OC)cc2)CC1	none (no result: TcdB GH inh)
CC1(C)C(C=C(Cl)Cl)C1C(=O)Nc1ccc([N+](=O)[O-])cc1 (stereo not given)	Sa RN4220 lethal 87.1, ugtP null kill 93.9 (no result: BH1578 lux ind)
CCOC(=O)NN=C1CCS(=O)(=O)c2ccc(Cl)cc21	none (no result: TcdB GH inh, BH1578 lux ind)
O=C(CSc1nnnn1-c1ccccc1)Nc1ncc(Cc2ccccc2Cl)s1	none
O=C(c1ccc(CS(=O)Cc2ccc(Cl)cc2)o1)N1CCN(c2ccccc2)CC1 (stereo not given)	ugtP null kill 94
COc1ccc(C(=O)Nc2c(-c3cccs3)c(=O)c3ccccc3n2C)cc1	TcdB GH inh 11
CCN1/C(=C/c2sc(-c3ccccc3C)c[n+]2C)Sc2ccccc21	Sa RN4220 lethal 100.0, ugtP null kill 100.5
NC1=C(Br)C(=O)c2ccccc2C1=O	ugtP null kill 94.7
CC1=C(C(=O)O)N2C(=O)C(NC(=O)c3nn(C)cc3Cl)C2SC1 (stereo not given)	none (no result: TcdB GH inh)
COc1ccc(/C=C(/C#N)C(=O)Nc2ccc(O)cc2)cc1C(=O)O	TcdB GH inh 18.0 (no result: Sa RN4220 lethal, ugtP null kill)
COc1ccc(OC)c(NC(=O)CSc2ccccc2)c1	none (no result: TcdB GH inh, BH1578 lux ind)
CCOC1OC(C(=O)NC2CC2)=CC(c2ccc(Br)cc2)C1CCCO (stereo not given)	none (no result: TcdB GH inh, BH1578 lux ind)
CN1C(=O)C2C(C3CC3)N3C(=O)CN(Cc4ccccc4)C(=O)[C@@]3(C)C2C1=O (stereo not given in full)	none (no result: TcdB GH inh, BH1578 lux ind)
CC(C)=CCN1CCN(CC#Cc2ccccc2)CC1CCO (stereo not given)	none
CCN1/C(=C/C=C/c2sc3ccccc3[n+]2CC)Sc2ccccc21	none (no result: TcdB GH inh, Sa RN4220 lethal, ugtP null kill)
COc1cc(C2Nc3cc(Cl)c(S(N)(=O)=O)cc3S(=O)(=O)N2)cc(OC)c1OC (stereo not given)	none (no result: TcdB GH inh)
Cc1c(Cl)c(C(F)F)nn1CC(=O)NC1C(=O)N2C(C(=O)O)=C(CSc3nnnn3C)CSC12 (stereo not given)	Sa RN4220 lethal 100.4, ugtP null kill 97.3
COc1cc(/C=N/NC(=O)C2COc3ccccc3O2)ccc1O (stereo not given)	TcdB GH inh 14 (no result: Sa RN4220 lethal, ugtP null kill)
O=C(C1=CC(c2csc3ccccc23)CC(OCc2ccc(CO)cc2)O1)N1CCN(Cc2ccc3c(c2)OCO3)CC1 (stereo not given)	none (no result: TcdB GH inh, BH1578 lux ind)
Oc1ccc(NC(=S)Nc2ccccc2)cc1	TcdB GH inh 11!
CC(C)Cc1nc(N2CCNCC2)c(C#N)c2c1CCC2	none
Nc1ccc(-c2nc3ccc(N)cc3o2)cc1	TcdB GH inh 11
O=C(CS(=O)(=O)c1c[nH]c2ccccc12)Nc1ccc(F)cc1	none (no result: Sa RN4220 lethal, ugtP null kill)
CCC(C)NC(=O)CSc1nc2cc(S(=O)(=O)N3CCOCC3)ccc2n1CC (stereo not given)	TcdB GH inh 11
O=C1c2c(O)ccc(O)c2C(=O)c2c(NCCNCCO)ccc(NCCNCCO)c21	TcdB GH inh 17
COC(=O)[C@@]1(Cc2ccc(F)cc2)C2c3cc(C(=O)N(C)C)n(Cc4ccc(OC)c(OC)c4)c3CC2CN1C(=O)c1ccccc1 (stereo not given in full)	none (no result: TcdB GH inh, BH1578 lux ind)
Cc1cccc(Cn2cc(/C=C/[N+](=O)[O-])c3ccccc32)c1	none (no result: TcdB GH inh)
Cc1cc(C=Nn2cnnc2)c(C)n1-c1ccccc1	none (no result: TcdB GH inh, BH1578 lux ind)
COc1c(Br)cc(Br)cc1/C=N/n1c(C)nnc1C	BH1578 lux ind 5.6 (no result: TcdB GH inh, Sa RN4220 lethal, ugtP null kill)
COc1cc(/C=C/C(=O)OCC(=O)NCc2ccco2)ccc1O	TcdB GH inh 15 (no result: Sa RN4220 lethal, ugtP null kill)
CNC(=O)C[C@H]1CC[C@@H]2[C@@H](COc3ccc(NC(=O)c4ccc(OC)cc4)cc3C(=O)N2C)O1	TcdB GH inh 12.4 (no result: BH1578 lux ind, Sa RN4220 lethal, ugtP null kill)
CC1=NN(c2ccc(C)cc2)C(=O)/C1=C/c1ccc(-c2cc([N+](=O)[O-])ccc2O)o1	ugtP null kill 85.0
O=C(NNc1ccc(-c2csnn2)cc1)c1cc(Cl)cc(Cl)c1	TcdB GH inh 18
CNC(=O)C[C@H]1CC[C@@H]2[C@@H](COc3ccc(NS(=O)(=O)c4ccccc4C)cc3C(=O)N2C)O1	none (no result: BH1578 lux ind, Sa RN4220 lethal, ugtP null kill)
Cc1cnc(C(=O)Nc2ccc(F)c(F)c2)cn1	none (no result: TcdB GH inh)
O=[N+]([O-])c1cc(Br)ccc1NS(=O)(=O)c1ccccc1	TcdB GH inh 19
COc1ccc(Nc2nc(-c3ccccc3O)nc3ccccc23)cc1	ugtP null kill 94
Cc1ccc(C(=O)NCCn2cc(SCC(=O)Nc3cc(C)on3)c3ccccc32)cc1	TcdB GH inh 15
NC(=O)CCC1NC(=O)C2CCCN2C(=O)c2cc([N+](=O)[O-])cc(I)c2NCCCCC(C(=O)NC(CC(=O)O)C(N)=O)NC1=O (stereo not given)	none (no result: TcdB GH inh, BH1578 lux ind)
Cc1ccc(/C=C/C(=O)c2ccc([N+](=O)[O-])o2)cc1	none (no result: BH1578 lux ind, Sa RN4220 lethal, ugtP null kill)
COc1cccc(Nc2nc(-c3ccccc3O)nc3ccccc23)c1	none
CN(CC=CC#CC(C)(C)C)Cc1cccc2ccccc12	ugtP null kill 88.5 (no result: TcdB GH inh, BH1578 lux ind)
COC(=O)C1=C(c2ccc(F)cc2OCc2ccccc2)CC2CCC1N2C(=O)N1CCCCC1 (stereo not given)	none (no result: TcdB GH inh, BH1578 lux ind)
CCCCC(NC(=O)Cc1c(C)c2cc3c(-c4ccccc4)coc3c(C)c2oc1=O)C(=O)O (stereo not given)	Sa RN4220 lethal 98, ugtP null kill 100
CCOC(=O)[C@]12Cc3cc(OC)c(OC)cc3C1N(Cc1ccccc1)C(=O)c1ccccc12 (stereo not given in full)	none (no result: TcdB GH inh, BH1578 lux ind)
COc1ccc(C=CC(=O)c2ccc([N+](=O)[O-])o2)cc1	ugtP null kill 92.7 (no result: TcdB GH inh, BH1578 lux ind)
O=S(=O)(Cc1cccc(F)c1)c1c[nH]c2ccccc12	TcdB GH inh 15.5
CC(NC(=O)c1nc[nH]c1C(=O)NCC(=O)OC(C)(C)C)C(=O)OCc1ccccc1 (stereo not given)	none (no result: TcdB GH inh, BH1578 lux ind)
Cc1ccc(NC(=S)NC(=O)C2CCCC2)c(Br)c1	ugtP null kill 93.1
COc1ccc(S(=O)(=O)Nc2ccc3oc(C)c(C(=O)O)c3c2)cc1	TcdB GH inh 14.8
CCCCC[n+]1cccc2c3ccccc3ccc21	none (no result: Sa RN4220 lethal, ugtP null kill)
O=C(CC(c1ccccc1)c1ccccc1)Nc1ccc(O)cc1	TcdB GH inh 13
C[C@@]12CCC=CC1C(c1ccc3ccccc3c1C=Cc1ccccc1)N(Cc1ccccc1)C2=O (stereo not given in full)	none (no result: TcdB GH inh, BH1578 lux ind)
CC(=O)c1cn(CC(=O)Nc2cccc(C)c2C)c2ccccc12	none
CC(C)COc1ccc(/C(=N/O)c2ccccc2)cc1	none (no result: TcdB GH inh, Sa RN4220 lethal, ugtP null kill)
Cc1cccc(C=NNC(=O)Cc2ccc(Cl)cc2)c1O	none (no result: TcdB GH inh, BH1578 lux ind)
CC(C)CC(=O)N1CC=CCC(c2ccc(Cl)cc2)N(Cc2ccc(Cl)cc2)C(=O)C1Cc1ccccc1 (stereo not given)	none (no result: TcdB GH inh, BH1578 lux ind)
CCN(CC)S(=O)(=O)c1ccc(C(=O)Nc2nnc(-c3ccco3)o2)cc1	none (no result: TcdB GH inh)
Cc1ccc(C(NC(=O)C(C)C)c2cc([N+](=O)[O-])c3cccnc3c2O)cc1 (stereo not given)	Sa RN4220 lethal 92, ugtP null kill 95 (no result: TcdB GH inh)
